This is a sample that favours compounds with a hit; in the whole collection about 21% have one here.
Shiga toxin inh: inhibitors of Shiga toxin in Vero cells | Vero cells, Shiga toxin protein synthesis inhibition reporter | inhibition, % at 38.7 µM | 290,000 compounds, 9.2% hits | AID 2315; in the data active = inhibition mostly above about 28%, no sharp cut-off; inactive = mostly below about 43%; note: 0% is about no effect
Sm TGR inh: S. mansoni TGR enzyme inhibition | Q962Y6 | purified TGR, DTNB reduction, TNB absorbance 405 nm | Potency, µM (titrated, usually from 114 µM), inactives show top-dose activity change, negative = inhibition, hits mostly inhibitors | 360,000 compounds, 3% hits | AID 485364; note: potency is the fitted concentration of half-maximal effect; % is set by controls: 0 for no effect and ±100 for the full control effect; nearly all actives have a fitted effect of over 60% in size
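TGR 20 nM + NADPH 100 uM (dispensed conc.), cpd preinc 15 min RT; start with NADPH (500 uM addition) then DTNB (15 mM addition). Kinetic TNB absorbance, 405 nm filter. Four-parameter Hill fit across titration.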
Cycloheximide cs: counter-screen for Shiga toxin inhibitors: cycloheximide protein synthesis inhibition; AID 2314; max response, %; cell reporter, cycloheximide protein synthesis inhibition counterscreen; 300,000 compounds, 12% hits; in the data active = max response mostly above about 13%, no sharp cut-off; inactive = mostly below about 14%; note: read at 38.3 µM for the half of the compounds with a filed dose; 0% is about no effect
Pf growth 48h: P. falciparum growth inhibition at 48 hours (one generation); P. falciparum luciferase growth in erythrocytes, 48 h; 310,000 compounds, 5.9% hits; AID 504832; Potency, µM (doses to about 28.7 µM), for the others: top-dose activity change, negative = inhibition, actives largely listed as inhibitors; note: potency is the fitted concentration of half-maximal effect; % is set by controls: 0 for no effect and ±100 for the full control effect
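Cell-based growth assay: transgenic P. falciparum expressing firefly luciferase, cultured in red cells within RPMI 1640 containing 0.5% w/v Albumax, 24 mM bicarbonate and gentamycin. A drop in luciferase activity indicates inhibition.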
NS1 inh: inhibitors of influenza NS1 protein function. Potency, µM (top dose mostly 46.1 µM), for the others: at the highest dose activity, positive = more growth. 270,000 compounds, 0.4% hits; calls by dose curve; note: potency is the fitted concentration of half-maximal effect; actives are rising curves; nearly all actives have a fitted effect of over 50% in size
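A cell-based growth assay was used: compounds that relieve NS1-induced slow growth of budding yeast raise OD600. Assay medium was yeast nitrogen base with ammonium sulphate and -URA supplement, pH 6.0, with 2% galactose.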
Pf growth 96h: P. falciparum growth inhibition at 96 hours | P. falciparum luciferase reporter growth, 96 h | Potency, µM (highest dose often 28.7 µM), without a hit: at the highest dose activity change, negative = inhibition, usual class: inhibitors | 320,000 compounds, 6.9% hits; note: potency is the fitted concentration of half-maximal effect; % is set by controls: 0 for no effect and ±100 for the full control effect
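Delayed-death screen, second-generation endpoint: infected erythrocytes, 2% hematocrit, 0.05% parasitemia final; 96 hours at 37 C, 5% CO2; luciferase detection reagent; luminescence decrease equals reduced growth.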
Active calls of the source: *; i = inactive; ? = inconclusive; . = no result shown. Unless noted, calls come from the whole dose curve; as a rule, active = well fitted curve in the direction sought with a large enough effect; inconclusive = small, poorly fitted or top-dose-only effect, or another doubt; inactive = no such curve, though single readings can be large; an effect the other way counts as inactive or inconclusive.

SMILES	Shiga toxin inh	Sm TGR inh	Cycloheximide cs	Pf growth 48h	NS1 inh	Pf growth 96h
COc1ccc(-c2c3c(=O)n(C)c(=O)n(C)c3cn2-c2ccc(O)cc2)cc1	-19	45µM*	-1	28%	-8%	10%
CCN(CC)C(=O)c1ccc(NC(=O)COc2ccc(-c3nn(C)c(=O)c4ccccc34)cc2)cc1	-8	-6%	-4	13µM*	-13%	?
Cc1ccc(Nc2nc3nonc3[nH]c2=O)cc1	58*	-36%	27*	?	-48%	62%
Cc1ccccc1OCCC(=O)N(CC(C)C)c1c(N)n(Cc2ccccc2)c(=O)[nH]c1=O	.	0%	.	12µM*	.	?
CC(Oc1ccc(F)cc1)C(=O)Nc1cc(S(=O)(=O)N2CCOCC2)ccc1N1CCCC1 (centres undefined)	15	-28%	-2	3%	5%	?
Fc1ccc(Nc2nc(Nc3ccc(F)cc3)nc(N3CCOCC3)n2)cc1	.	-6%	.	.	.	.
O=C(O)c1cccc(Nc2ccnc(Nc3cccc(C(=O)O)c3)n2)c1	79*	-6%	29*	.	4%	356%
Cc1ccccc1Cn1c(-c2ccc(=O)[nH]c2)nc2ccccc21	-5	-3%	-6	12µM*	12%	7.4µM*
COC(=O)C1=C(C)N(c2cccc(Cl)c2)C(=O)C1	-12	-36%	-2	?	5%	-89%
CCOC(=O)c1cccc(NC(=O)c2cc3cc4ccc(C)cc4nc3o2)c1	.	3%	.	.	.	.
C=C1C(=O)O[C@@H]2C[C@@H](C)[C@@H]3C=CC(=O)[C@@]3(C)[C@@H](OC(C)=O)[C@H]12	-11	0%	-8	2.1µM*	-4%	2.9µM*
O=C1c2cccc(Sc3ccccc3)c2C(=O)c2c(Sc3ccccc3)cccc21	31	9%	9	13µM*	5%	?
Cc1cccc(NC(=O)c2cnc3n(c2=O)CCS3)c1	17*	3%	21*	131%	-3%	1%
O=C(Nc1cccnc1)c1ccc(F)cc1	-8	1%	-3	18%	-4%	9%
Cc1nc(NC(=O)C2CC2)sc1C(=O)NC1CCCCC1	-13	11%	-2	?	-2%	-8%
O=C(COc1ccccc1Cl)Nc1ccc2c(c1)OCCO2	87*	-11%	45*	136%	-60%	-18%
O=C(c1ccc(-c2cccc(C(F)(F)F)c2)o1)N1CCOCC1	74*	-14%	37*	31%	-61%	6%
O=C1CSC(c2cccc(O)c2)N1Cc1ccccc1 (centres undefined)	3	8%	-2	-1%	4%	0%
CSc1ccccc1OCc1cc(C(=O)N(C)Cc2cnccn2)no1	110*	0%	52*	-17%	1%	?
Cc1ccc(NC(=O)c2cccc3c(=O)c4c([nH]c23)CCCC4)c(C)c1	.	4%	.	.	.	.
CC(C)(C)C(=O)C(Oc1ccc(Cl)cc1)n1ccnc1 (centres undefined)	.	.	.	-7%	.	12µM*
CCN1CCc2c(sc(NC(=O)c3ccc(S(=O)(=O)N(CC)c4ccccc4)cc3)c2C(N)=O)C1	18	-12%	7	?	13%	13µM*
O=C(Nc1ccccc1N1CCOCC1)C1CCN(S(=O)(=O)c2ccc(F)cc2)CC1	-12	5%	-4	5%	-1%	-26%
CCc1ccc(NC(=O)Nc2cnccn2)cc1	102*	1%	47*	125%	-45%	51%
O=C(c1ccc(-n2cccc2)cc1)N1CCCCC1	49	-1%	26*	57%	.	78%
C[C@H](N)C(=O)NCC(=O)N[C@H]1CSSC[C@@H](C(=O)O)NC(=O)[C@H](CO)NC(=O)[C@H]([C@@H](C)O)NC(=O)[C@H](Cc2ccccc2)NC(=O)[C@H]([C@@H](C)O)NC(=O)[C@H](CCCCN)NC(=O)[C@@H](Cc2c[nH]c3ccccc23)NC(=O)[C@H](Cc2ccccc2)NC(=O)[C@H](Cc2ccccc2)NC(=O)[C@H](CC(N)=O)NC(=O)[C@H](CCCCN)NC1=O	-12	.	0	.	.	.
Cc1cc2cc(CN(CC3CCCO3)C(=S)Nc3ccccc3)c(=O)[nH]c2cc1C (centres undefined)	-20	4%	-2	12µM*	22%	9%
Cc1nn(C)c(C(=O)NC(=S)Nc2ccccc2Br)c1Cl	17	-6%	22*	12%	-1%	51%
O=C(Cc1ccccc1)NNc1c2ccccc2nc2ccccc12	-5	-3%	-3	-12%	-15%	81%
